In PubChem BioAssay:
Active and inactive are the calls of the source. Unless noted, how the calls were made is not given here.

Key:
[1] = system: Wnt5a (protein binding on small-molecule microarray); experiment: small molecules binding Wnt5a protein – biophysical, small-molecule microarray, 635/667 nm fluorescence, primary screen (AID 1142); details: 635 nm fluorescence, higher = more signal;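 further: fluorescence read at 667 nm with signal to noise per printed feature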
[2] = ATP-based viability of Huh7 replicon cells – cell-based, CellTiter-Glo luminescence, basal, 48 h, cytotoxicity control for HCV replication inhibitor project, primary screen (AID 1143); details: higher = more signal, called active from +8 up or from −8 down;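 further: Huh7 hepatoma cells carrying a hepatitis C replication reporter with no stimulus; test concentration not given here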
[3] = Pseudomonas biofilm growth suppression – PAO1 strain, BacTiter-Glo luminescence, LB-PBS, primary screen (AID 1144); details: P. aeruginosa PAO1 biofilm, 12 h, higher = more signal
[4] = basal CRE-LacZ reporter activity in PC12 – cell-based, unstimulated, primary screen (AID 1145); details: no forskolin, luminescence, 4.5 h, higher = more signal, called active from +8 up or from −8 down
[5] = forskolin-driven CRE-LacZ activity in PC12 – cell-based, CRE-LacZ reporter, forskolin-stimulated, primary screen (AID 1146); details: luminescence, 4.5 h, higher = more signal, called active from +8 up or from −8 down;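 further: PC12 cells with 6xCRE LacZ reporter stimulated by forskolin 10 µM; beta-galactosidase reporter signal reflecting CREB driven transcription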
[6] = biological target: Streptavidin (Streptomyces avidinii) (UniProt P22629); experiment: compounds binding control protein streptavidin – biophysical, small-molecule microarray, 635/667 nm fluorescence, artefact control for SMM compound annotation, primary screen (AID 1147); details: higher = more signal;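 further: signal reflects streptavidin binding to arrayed compounds as a control protein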
[7] = probe aInhba binding on compound microarray – biochemical, small-molecule microarray, 635/667 nm fluorescence, primary screen (AID 1148); details: higher = more signal;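 further: score merges 667nm spot fluorescence with signal-to-noise for antibody binding to printed compounds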
[8] = biological target: Torsin-1A (Homo sapiens) (UniProt O14656); experiment: TOR1A wild-type binding on microarray – cell lysate, small-molecule microarray, lysate, 635/667 nm, primary screen (AID 1149); details: COS7 hTOR1A-WT lysate, 635 nm fluorescence, higher = more signal
[9] = biological target: Torsin-1A (Homo sapiens) (UniProt O14656); experiment: torsin A mutant lysate binding on microarrays – cell lysate, small-molecule microarray, COS7 lysate, 635/667 nm fluorescence, primary screen (AID 1150); details: COS7 hTOR1A mutant lysate, 635 nm fluorescence, higher = more signal;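 further: score pools 667 nm emission and signal to noise measuring lysate protein binding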
[10] = system: Sonic hedgehog protein (Shh); experiment: Sonic hedgehog microarray binding compounds – biochemical, small-molecule microarray, 635/667 nm fluorescence, primary screen (AID 1151); details: 635 nm fluorescence, higher = more signal;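 further: Shh protein binding to compounds spotted on small-molecule microarray slides; score combines spot fluorescence intensity with signal-to-noise across triplicate slides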
[11] = optical density shifts of acrAB sulA E. coli – strain DRC41, OD650, 48 h, E. coli filamentation inducer project, primary screen (AID 1152); details: higher = more signal, called active from +8 up or from −8 down;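 further: E. coli MC1000 strain DRC41 lacking acrAB efflux pump and sulA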
[12] = probe aLefty1 binding on compound microarray – biochemical, small-molecule microarray, 635/667 nm fluorescence, primary screen (AID 1153); details: higher = more signal;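 further: score merges spot fluorescence with signal-to-noise ratio from the scanned slide images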
[13] = plasmodial surface anion channel blockers, osmotic lysis – cell-based, P. falciparum Indochina, OD700, 1 h, primary screen (AID 1154); details: P. falciparum Indochina infected RBC osmotic lysis, higher = more signal, called active from +8 up or from −8 down
[14] = plasmodial surface anion channel blockers, osmotic lysis – cell-based, P. falciparum Indochina, OD700, 2 h, primary screen (AID 1155);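 further: lysis reports solute entry through the parasite surface anion channel PSAC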; details: P. falciparum Indochina infected erythrocytes, higher = more signal, called active from +8 up or from −8 down
[15] = changes in parasitized red cell lysis, either direction – P. falciparum Indochina, OD700, 3 h, PSAC antagonist project, primary screen (AID 1156); details: P. falciparum-infected erythrocytes, osmotic lysis, higher = more signal, called active from +8 up or from −8 down
[16] = plasmodial surface anion channel blockers, osmotic lysis – cell-based, P. falciparum Indochina, OD700, 18 h, primary screen (AID 1157); details: P. falciparum Indochina infected erythrocytes, osmotic lysis OD700, 18 h; higher = more signal, called active from +8 up or from −8 down
[17] = S6 kinase pathway phospho-S6 level changes – cell-based, A549, cytoblot, luminescence, serum-stimulated, primary screen (AID 1158); details: 5 h, higher = more signal;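 further: serum-stimulated A549 lung adenocarcinoma cells; signal is phosphorylated S6 detected by cytoblot immunostaining with HRP secondary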
[18] = biological target: NADPH oxidase 2 (Homo sapiens) (UniProt P04839); experiment: compounds shifting NOX2 Amplex Red fluorescence – cell-based, HEK293-NOX2, PMA-stimulated, NOX inhibitor project, primary screen (AID 1159); details: 45 min, higher = more signal, called active from +8 up or from −8 down; further: test concentration not given here
[19] = biological target: NADPH oxidase 4 (Homo sapiens) (UniProt Q9NPH5); experiment: compounds shifting NOX4 Amplex Red fluorescence – cell-based, HEK293-NOX4, tetracycline-induced, NOX inhibitor project, primary screen (AID 1160); details: HEK293-NOX4, Amplex Red H2O2 fluorescence, 45 min; higher = more signal, called active from +8 up or from −8 down
[20] = biological target: NADPH oxidase 5 (Homo sapiens) (UniProt Q96PH1); experiment: compounds shifting NOX5 Amplex Red fluorescence – cell-based, HEK293-NOX5, NOX inhibitor project, primary screen (AID 1161); details: HEK293-NOX5, ionomycin, 45 min, higher = more signal
Sequence of NADPH oxidase 5 (Homo sapiens) (Q96PH1 whole entry, looked up): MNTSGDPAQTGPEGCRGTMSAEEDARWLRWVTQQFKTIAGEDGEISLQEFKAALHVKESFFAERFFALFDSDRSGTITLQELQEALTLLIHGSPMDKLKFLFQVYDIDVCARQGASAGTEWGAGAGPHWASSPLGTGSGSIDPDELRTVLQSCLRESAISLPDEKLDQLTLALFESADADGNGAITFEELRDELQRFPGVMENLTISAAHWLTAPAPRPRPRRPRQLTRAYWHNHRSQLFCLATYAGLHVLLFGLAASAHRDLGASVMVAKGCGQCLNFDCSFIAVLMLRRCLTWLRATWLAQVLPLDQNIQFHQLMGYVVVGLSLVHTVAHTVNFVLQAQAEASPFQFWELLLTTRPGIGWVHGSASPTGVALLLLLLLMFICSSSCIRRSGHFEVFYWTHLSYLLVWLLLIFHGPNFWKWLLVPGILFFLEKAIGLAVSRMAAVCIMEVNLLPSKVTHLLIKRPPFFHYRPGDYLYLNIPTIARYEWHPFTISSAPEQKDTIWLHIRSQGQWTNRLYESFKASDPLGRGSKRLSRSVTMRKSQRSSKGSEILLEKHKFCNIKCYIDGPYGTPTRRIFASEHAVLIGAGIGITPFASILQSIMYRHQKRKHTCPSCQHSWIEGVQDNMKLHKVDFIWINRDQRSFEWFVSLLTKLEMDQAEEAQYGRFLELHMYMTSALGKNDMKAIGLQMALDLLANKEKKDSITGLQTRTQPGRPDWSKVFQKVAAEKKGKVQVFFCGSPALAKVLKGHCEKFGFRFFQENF

Sequence of NADPH oxidase 4 (Homo sapiens) (Q9NPH5 whole entry, looked up): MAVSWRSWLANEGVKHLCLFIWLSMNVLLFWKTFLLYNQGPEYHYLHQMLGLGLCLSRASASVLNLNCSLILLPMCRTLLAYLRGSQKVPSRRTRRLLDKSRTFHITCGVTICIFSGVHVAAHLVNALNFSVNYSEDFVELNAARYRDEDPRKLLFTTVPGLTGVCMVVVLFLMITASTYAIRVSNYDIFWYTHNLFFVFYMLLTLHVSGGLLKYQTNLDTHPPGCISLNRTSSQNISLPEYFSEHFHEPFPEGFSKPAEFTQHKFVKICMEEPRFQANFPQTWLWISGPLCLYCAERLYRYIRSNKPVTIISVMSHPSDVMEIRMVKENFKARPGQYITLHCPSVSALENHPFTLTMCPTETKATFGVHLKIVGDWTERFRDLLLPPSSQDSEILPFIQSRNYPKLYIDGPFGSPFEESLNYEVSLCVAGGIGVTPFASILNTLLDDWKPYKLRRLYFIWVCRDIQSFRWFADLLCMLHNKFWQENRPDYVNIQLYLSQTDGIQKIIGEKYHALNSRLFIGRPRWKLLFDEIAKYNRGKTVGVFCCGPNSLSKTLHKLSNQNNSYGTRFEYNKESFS
Sequence of NADPH oxidase 2 (Homo sapiens) (P04839 whole entry, looked up): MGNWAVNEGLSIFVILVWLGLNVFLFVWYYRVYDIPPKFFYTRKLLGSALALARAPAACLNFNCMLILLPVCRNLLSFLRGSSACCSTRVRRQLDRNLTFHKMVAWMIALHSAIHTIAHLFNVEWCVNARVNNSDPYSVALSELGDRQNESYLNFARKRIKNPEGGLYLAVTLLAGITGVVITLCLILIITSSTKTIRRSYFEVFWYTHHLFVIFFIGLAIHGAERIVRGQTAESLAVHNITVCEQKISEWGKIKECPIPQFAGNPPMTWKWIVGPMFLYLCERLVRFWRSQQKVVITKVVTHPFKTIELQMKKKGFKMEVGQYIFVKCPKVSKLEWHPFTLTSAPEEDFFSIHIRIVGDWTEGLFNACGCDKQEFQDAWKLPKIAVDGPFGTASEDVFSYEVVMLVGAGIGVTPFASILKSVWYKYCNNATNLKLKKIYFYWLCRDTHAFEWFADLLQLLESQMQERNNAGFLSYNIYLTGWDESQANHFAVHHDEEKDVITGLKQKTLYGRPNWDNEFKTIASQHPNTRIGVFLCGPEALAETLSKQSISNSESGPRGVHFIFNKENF
Sequence of Torsin-1A (Homo sapiens) (O14656 whole entry, looked up): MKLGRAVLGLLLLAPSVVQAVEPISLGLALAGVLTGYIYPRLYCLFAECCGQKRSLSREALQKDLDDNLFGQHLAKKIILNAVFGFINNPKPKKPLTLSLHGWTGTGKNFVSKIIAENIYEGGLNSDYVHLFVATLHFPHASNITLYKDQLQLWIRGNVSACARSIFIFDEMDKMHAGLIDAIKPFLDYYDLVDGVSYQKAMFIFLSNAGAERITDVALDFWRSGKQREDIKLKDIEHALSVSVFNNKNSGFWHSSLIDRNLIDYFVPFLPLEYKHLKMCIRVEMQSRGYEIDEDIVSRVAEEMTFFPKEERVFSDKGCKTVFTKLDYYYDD
Sequence of Streptavidin (Streptomyces avidinii) (P22629 whole entry, looked up): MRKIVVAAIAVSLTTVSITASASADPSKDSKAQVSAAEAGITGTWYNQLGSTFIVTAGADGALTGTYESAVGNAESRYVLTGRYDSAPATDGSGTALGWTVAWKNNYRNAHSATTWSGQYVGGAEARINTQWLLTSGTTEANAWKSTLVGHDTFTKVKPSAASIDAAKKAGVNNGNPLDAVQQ

SMILES | composite z-score [1] | z-score [2] | z-score [3] | z-score [4] | z-score [5] | composite z-score [6] | composite z-score [7] | composite z-score [8] | composite z-score [9] | composite z-score [10] | z-score [11] | composite z-score [12] | z-score [13] | z-score [14] | z-score [15] | z-score [16] | z-score [17] | z-score [18] | z-score [19] | z-score [20]
CN(C)C(=O)[C@@]1(Cc2ccccc2N=[N+]=[N-])N=C(c2ccc(OCCCO)cc2)O[C@H]1c1ccccc1N=[N+]=[N-] | 0.451 | -3.76 (inactive) | 1.19 (inactive) | 1.19 (inactive) | -1.97 (inactive) | 0.54 | 0.0028 | 0.761 | 0.776 | -0.536 | 0.0086 (inactive) | -0.213 | 31.3 (active) | 29.7 (active) | 2.54 (inactive) | 3.39 (inactive) | 0.246 | -1.34 (inactive) | -0.493 (inactive) | -2
NC(=O)NCC#Cc1ccc2c(c1)[C@]1(C(=O)N2)[C@H](c2ccc(OCCO)cc2)N2[C@H](c3ccccc3)[C@H](c3ccccc3)OC(=O)[C@H]2[C@@H]1C(=O)N1CCN(c2ncccn2)CC1 | 0.132 | 0.342 (inactive) | -0.724 (inactive) | -0.491 (inactive) | -0.301 (inactive) | -0.373 | 0.15 | 0.539 | 0.673 | 1.5 | 0.811 (inactive) | 0.538 | 3.03 (inactive) | 1.1 (inactive) | 0.454 (inactive) | 0.516 (inactive) | 0.0981 | 1.75 (inactive) | 1.48 (inactive) | 0.41
CCCC=C(CCC)[C@@H](NS(=O)(=O)c1cccc2cccnc12)c1ccc(C(=O)OC)cc1 | 3.01 | -0.0811 (inactive) | -0.124 (inactive) | -1.13 (inactive) | 0.0608 (inactive) | 0.358 | 2.04 | 0.361 | 0.0731 | -0.187 | -1.2 (inactive) | 0.968 | -0.643 (inactive) | -0.299 (inactive) | -0.722 (inactive) | -1.19 (inactive) | 0.393 | 0.0603 (inactive) | 0.212 (inactive) | 2
COc1ccc(C(=O)Nc2ccc(CN3C(=O)[C@@]4(O[C@@H](CC(=O)N5Cc6ccccc6C[C@H]5CO)[C@H]([Si](C)(C)c5ccc(OC)cc5)[C@H]4C)c4ccccc43)cc2)cc1 | 0.206 | -3.32 (inactive) | 0.127 (inactive) | 0.381 (inactive) | 0.281 (inactive) | -0.145 | -0.154 | 1.31 | 0.002 | 1.62 | 0.0225 (inactive) | 0.176 | 4.72 (inactive) | 1.4 (inactive) | 0.655 (inactive) | 0.868 (inactive) | 0.0933 | 0.105 (inactive) | 0.417 (inactive) | -0.886
C[C@]12C(=O)N(CCCCCO)[C@@H]3C(=O)N(c4ccc(Cl)cc4)CC=CC31O[C@@H]1/C=C\CCCOC(=O)C12 (stereo not given in full) | -0.937 | -0.297 (inactive) | 1.45 (inactive) | 0.203 (inactive) | -0.416 (inactive) | -1.19 | -0.179 | -2.76 | -1.63 | 0.0607 | -1.14 (inactive) | -0.0054 | -0.198 (inactive) | -0.307 (inactive) | -1.04 (inactive) | -0.183 (inactive) | -0.58 | 0.754 (inactive) | 0.055 (inactive) | 1.45
[N-]=[N+]=NCc1ccccc1[C@H]1OC(c2ccc(OCCCO)cc2)=N[C@@]1(Cc1ccccc1N=[N+]=[N-])C(=O)N1CCCCC1 | 0.163 | -3.39 (inactive) | -0.567 (inactive) | 0.236 (inactive) | -1.04 (inactive) | 1.31 | 0.277 | 0.84 | 0.89 | 0.419 | 0.369 (inactive) | 0.72 | 27.7 (active) | 21.4 (active) | 2.7 (inactive) | 4.56 (inactive) | -0.0152 | -2.52 (inactive) | 0.328 (inactive) | -0.575
C=C(COC)C(=O)CC[C@H](OC(=O)c1ccccc1-c1ccccc1C(=O)O)c1ccc(OCCO)cc1 | 0.314 | -0.0319 (inactive) | -0.623 (inactive) | 2.19 (inactive) | -0.42 (inactive) | -0.237 | 0.0906 | 2.29 | 0.383 | 1.81 | 0.146 (inactive) | 0.134 | 10.5 (active) | 1.72 (inactive) | 2 (inactive) | 0.626 (inactive) | -0.0494 | 0.00741 (inactive) | -0.221 (inactive) | -1.8
COCC1=C([C@H](O)CCc2ccccc2)[C@H](CO)[C@@H]2C(=O)N(C)C(=O)[C@@H]2C1 | -0.147 | -0.398 (inactive) | -0.668 (inactive) | 0.496 (inactive) | -1.67 (inactive) | -0.11 | -0.0313 | 0.389 | 0.414 | 0.552 | 1.87 (inactive) | -0.0691 | 9.45 (active) | 1.29 (inactive) | -0.64 (inactive) | 0.254 (inactive) | 0.155 | -0.58 (inactive) | 0.371 (inactive) | 0.4
CCOC(=O)C1=CC[C@@H](c2ccc(N(CC)CC)cc2)N(S(=O)(=O)c2ccc(C)cc2)[C@H]1c1ccc([N+](=O)[O-])cc1 | -0.383 | -3.45 (inactive) | 0.858 (inactive) | -0.583 (inactive) | 0.619 (inactive) | 1.08 | -0.0332 | -1 | -0.101 | -0.438 | -1.24 (inactive) | 0.437 | 1.66 (inactive) | 0.86 (inactive) | 0.723 (inactive) | 0.779 (inactive) | -0.779 | 0.599 (inactive) | -1.37 (inactive) | -0.131
